Compounds without any hit were thinned out: in the full panel of roughly 83,000, 20% have a hit.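 Method: cells in 96-well plates; compound added at one concentration; 48 h incubation; percent growth measured; values under 10 scored active.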 Values without a mark were called inactive. Calls of active or inactive are those of the source.
These compounds were tested on M14 melanoma (assay: NCI-60 one-dose screen, 48 h (100 = growth as untreated, 0 = no growth, -100 = all killed)). Settings: 10 µM unless noted.

Structure (SMILES)	growth
Cc1ccc(-c2onc3c(=O)[nH]nc(-c4ccccc4)c23)cc1	23.2%
O=C1CSC(=S)N1CCc1ccc(O)cc1	87.9%
CNC(=O)c1cc(Oc2ccc(NC(=O)Nc3ccc(Cl)c(OC(F)(F)F)c3)c(F)c2)ccn1	4.35% (active)
N#C/C(=C\c1ccc(-c2ccc(Cl)c(Cl)c2)o1)c1nc(-c2ccco2)cs1	99.3%
O=S(=O)(Nc1ccc(OC(F)F)cc1)c1ccc(-c2cnc(C3CC3)o2)cc1	50.9%
O=C1Nc2cc(-c3ccc(O)cc3)ccc2/C1=C/c1ccc[nH]1	10.9%
CON1C(=O)CC[C@]2(C)[C@H]3CC[C@@H]4C([C@@]5(C)CCC(=O)O5)CC[C@@]4(C)[C@]3(C)CC[C@H]2C1(C)C (stereo partly drawn)	97%
Cn1cc(C(=O)c2nc(-c3c[nH]c4ccc(Br)cc34)no2)c2cc(F)ccc21	100%
COc1ccc(-n2nc(C)c3c(Nc4ccc(NC(=O)Nc5cccc(C(F)(F)F)c5)cc4)ncnc32)cc1	-0.151% (active)
CC(C)C1=C[C@@]23CC[C@@H]4[C@](C)(CCC[C@@]4(C)C(=O)N4CCCNCC4)[C@H]2C[C@@H]1[C@H]1C(=O)CCC(=O)[C@H]13	93%
C#CCOc1ccc2ncnc(N3CCC(NC(=O)CCl)CC3)c2c1	72.8% [8.25 µM]
Cc1ccc(NC(=O)/C=C/c2ccccc2)c(C(N)=O)c1	27%
COc1ccc(/C=C\c2cc(OC)c(OC)c(OC)c2)cc1OC(=O)c1cccc(Cn2cc(CCOC(=O)[C@H](N)Cc3cn(C)c4ccccc34)nn2)c1	9.47% (active)
